Compound activity as filed in PubChem BioAssay.
GPR151 activ – activates the human receptor GPR151. PathHunter beta-arrestin GPR151 cells, luminescence. activation, % at 11.2 µM. 1% of 650,000 active; in the data active = activation above about 4.9%;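 also: 0% = median of compound wells and 100% = cells with positive control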
TEAD-YAP inh – TEAD-YAP interaction inhibition; HEK-TIYL cells, TEAD-Gal4/YAP UAS-luciferase luminescence; inhibition, % at 9.12 µM; 1.4% of 640,000 active; in the data active = inhibition above about 32%;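 also: 0% = median of test compound wells and 100% = reference inhibitor wells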
FBW7 activator – activators of human E3 ligase FBW7; AID 1259310; AlphaScreen FBW7–phospho-cyclin E peptide binding, activator screen; normalized activity (activation), % at 26.1 µM; Q969H0; 0.13% of 650,000 active; in the data active = normalized activity above about 1.9%;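 also: purified mutant Fbw7 with reduced substrate affinity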
Target sequence (Q969H0 whole entry, looked up): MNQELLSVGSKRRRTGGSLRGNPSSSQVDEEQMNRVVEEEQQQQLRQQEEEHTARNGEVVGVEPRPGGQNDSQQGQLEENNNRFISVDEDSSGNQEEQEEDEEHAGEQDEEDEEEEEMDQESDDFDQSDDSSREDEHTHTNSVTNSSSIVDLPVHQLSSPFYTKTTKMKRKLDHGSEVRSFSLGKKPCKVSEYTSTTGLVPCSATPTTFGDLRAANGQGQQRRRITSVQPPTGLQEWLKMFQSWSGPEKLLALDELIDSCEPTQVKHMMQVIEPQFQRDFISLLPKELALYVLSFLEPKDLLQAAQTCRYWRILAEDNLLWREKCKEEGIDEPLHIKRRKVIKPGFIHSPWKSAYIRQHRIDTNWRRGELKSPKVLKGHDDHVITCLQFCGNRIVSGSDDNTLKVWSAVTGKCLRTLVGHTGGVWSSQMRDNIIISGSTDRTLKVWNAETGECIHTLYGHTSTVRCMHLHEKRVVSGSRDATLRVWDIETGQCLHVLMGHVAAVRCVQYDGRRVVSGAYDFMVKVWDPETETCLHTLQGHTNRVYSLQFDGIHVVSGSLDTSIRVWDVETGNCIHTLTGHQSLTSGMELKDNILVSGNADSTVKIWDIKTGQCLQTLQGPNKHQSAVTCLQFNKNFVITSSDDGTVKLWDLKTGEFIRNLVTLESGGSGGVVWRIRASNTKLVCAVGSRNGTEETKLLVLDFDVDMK
MITF primary – human MITF inhibition, primary screen. O75030. AlphaScreen MITF homodimerization, bead proximity signal. inhibition, % at 2.6 µM. 0.91% of 650,000 active. AID 1259374; in the data active = inhibition above about 50%;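 also: 0% = vehicle wells with protein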
* = called active by the depositor. In the library only some 3.5% were active in any assay of this set; here they are far more common.

SMILES	GPR151 activ	TEAD-YAP inh	FBW7 activator	MITF primary
CCOC(=O)C(=O)NCC1CCCN1S(=O)(=O)c1ccc(C)cc1 (stereo unspecified)	-0.6	-9.5	0.0	-6.0
CSc1ccccc1NC(=O)CN(C)C(=O)COc1ccc(C(=O)c2ccccc2)cc1	4.9	6.8	-0.1	-13.5
CCCn1c(-c2ccccc2)c(CC)n2c3c(=O)n(C)c(=O)n(C)c3nc12	0.6	5.9	0.6	12.3
CCOc1cccc(/C=N\NC(=O)c2ccc(Br)cc2)c1O	-0.6	12.6	-1.0	19.7
Cn1nccc1Nc1nc(NCCN2CCOCC2)c2ncn(-c3ccsc3)c2n1	-1.6	49.6*	0.0	-0.4
COc1cccc(CN2CCN(Cc3ccccc3Br)CC2)c1OC	-1.6	-21.1	-0.2	35.5
N=c1sc2c(n1CC(=O)c1ccc(F)cc1)CCCC2	-9.0	55.9*	0.1	-5.1
NC(=O)NN1C(=O)/C(=C/c2ccco2)SC1=S	-0.4	-1.9	-0.8	68.7*
O=C(/C=C/c1ccco1)NC(=S)NCc1cccnc1	-0.1	47.4*	0.8	27.9
Nc1ncnc(N/N=C/c2cc([N+](=O)[O-])ccc2OC(F)F)c1[N+](=O)[O-]	-0.9	-39.6	0.0	4.1
c1cc(-n2cnc3c(NC4CC4)nc(N4CCOCC4)nc32)cs1	-0.8	56.1*	0.0	-1.0
Cc1cc(/C=N/n2cnnc2)c(C)n1-c1ccc(Cl)cc1	-1.2	-1.6	0.0	9.8
COc1ccc(CNC(=O)CSc2nc3cc4c(cc3cc2C#N)OCCO4)cc1	3.0	61.3*	0.0	3.8
CNC(=O)c1ccc2c(c1)N=C(C)c1c(C)ccc(C)c1S2	1.0	48.0*	1.1	19.8
CCS(=O)(=O)N1CCN=C1SCc1cccc([N+](=O)[O-])c1	0.4	5.6	0.0	34.4
O=C(CCC1CCCC1)Nc1c2c(nn1-c1cccc(Cl)c1)CS(=O)C2 (stereo unspecified)	0.6	3.1	-0.1	-3.7
CN(C1=C(Cl)C(=O)N(c2ccc(I)cc2)C1=O)c1ccccc1	0.2	56.0*	-0.1	22.7
CS(=O)(=O)C1=NN2C(=N)/C(=C\c3ccc(SCc4ccco4)o3)C(=O)N=C2S1	0.8	4.0	-1.0	79.4*
Cc1cnc(CNC(=O)c2ccc3cncc(-c4ccccc4)c3n2)cn1	0.3	63.2*	-0.1	-3.7
COC(=O)c1cc(S(=O)(=O)NCCc2ccccc2)c[nH]1	0.6	10.0	0.8	14.1
COc1ccc(CCN(C)C2CCCN(Cc3ccon3)C2)cc1OC (stereo unspecified)	-0.7	-3.4	0.4	20.2
COc1ccccc1C(Nc1cc(C)ccn1)c1ccc2cccnc2c1O (stereo unspecified)	-0.5	83.8*	-0.3	23.6
O=C(N/N=C/c1ccncc1)c1ccccc1O	-0.6	-36.5	0.0	-16.6
CN(CCc1ccccn1)Cc1ccc(C(=O)NCc2ccccc2Cl)c(=O)[nH]1	-3.3	-3.8	-0.1	3.8
CCCCNc1nc2ccccc2c2nc(-c3cccnc3)nn12	0.9	4.2	-0.1	5.9
SMILES	GPR151 activ	TEAD-YAP inh	FBW7 activator	MITF primary
Cc1ccccc1OCC(=O)Nc1ccccn1	-5.6	42.3*	-0.1	1.1
COc1ccc(Cl)cc1C(=O)Nc1nc2ccccc2[nH]1	-9.9	66.0*	-0.1	0.0
c1ccc(Nc2nc(NC3CC3)c3ncn(C4CCCCC4)c3n2)nc1	0.8	21.8	-0.2	3.5
O=C(CSc1nnnn1-c1ccc(C(=O)O)cc1)Nc1cccc(O)c1	-1.4	3.8	0.1	-14.8
CNC(=O)c1ccccc1Nc1cc(NC(=O)Cc2ccccc2)ncc1C(F)(F)F	3.0	72.5*	0.3	-23.7
O=C(Nc1nc2ccc([N+](=O)[O-])cc2s1)c1ccc(-c2ccccc2)cc1	1.7	10.1	0.0	-2.7
O=C(O)c1cc2c3c(c1)C1C=CCC1CN3CC1CC=CC21 (stereo unspecified)	0.7	12.2	0.0	75.9*
COc1ccccc1C1C(C#N)=C(N)Oc2c1sc1ccccc21 (stereo unspecified)	-0.1	32.9*	-0.2	-10.1
COc1ccc(Cc2nnc(Nc3ccccc3C)[nH]c2=O)cc1	-1.3	6.7	0.0	12.2
CCOc1cccc(/C=N/NC(=O)c2[nH]nc(-c3ccccc3)c2C)c1O	-1.1	48.2*	0.1	12.6
O=C(N/N=C/c1ccc(O)cc1O)C(=O)N/N=C/c1ccc(O)cc1O	-2.0	4.6	-1.3	99.4*
CCOC(=O)C1(NC(=S)N2CCOCC2)Sc2cc(C)ccc2NC1=O (stereo unspecified)	0.9	52.4*	-0.1	-1.6
COC(=O)/C(N=Nc1ccc(-c2ccccc2)cc1)=C(/O)CCl	-7.1	60.9*	-0.1	7.3
CC1CC(C)CN(c2nc(N)ncc2[N+](=O)[O-])C1 (stereo unspecified)	1.5	49.4*	-0.1	-0.5
O=C(Cn1ncc2c1-c1ccccc1OC2)Nc1cc(-c2cccc(F)c2)no1	-1.6	-4.7	0.2	7.5
CN(C)c1ccc2nc3ccc(=[N+](C)C)cc-3sc2c1	-0.7	31.6	19.5*	-203.6
COc1ccc(COC(=O)c2c(SC)nsc2SC)cc1	-1.9	37.9*	-0.3	1.3
COc1cn(CC(=O)NCCc2ccccc2)c(CSc2nc(C)cc(C)n2)cc1=O	0.1	0.3	-0.1	2.0
COc1cc(Nc2nc(Nc3ncccn3)nc3c2ncn3-c2ccsc2)cc(OC)c1OC	1.5	10.4	0.0	2.6
Cc1cc(C(=O)COC(=O)c2cccc(NS(C)(=O)=O)c2)c(C)n1-c1ccccc1	-1.0	25.1	0.0	7.7
CC(=O)NC1=NN(C(C)=O)C(C)(c2ccc3ccccc3c2)S1 (stereo unspecified)	-0.1	4.0	0.0	0.6
O=[N+]([O-])c1cccc(C2=NC(C(F)(F)F)(C(F)(F)F)N=C(N3CCOCC3)O2)c1	3.8	-2.3	-0.1	12.6
CC(C)(C)c1ccc(C(=O)Nc2ccccn2)cc1	-10.0	84.0*	0.1	15.1
CCOC(=O)CCCCC(=O)c1[nH]c(=O)[nH]c1CSC(=N)N	-0.3	-7.7	0.1	44.9
COc1ccc(CN2CCN(C(=O)c3c(OC)cccc3OC)CC2)c(OC)c1	2.3	2.0	-0.1	11.5
COC(=O)/C=C\C(=O)Nc1ccc(Br)c(C)c1	1.0	47.2*	0.1	-2.5
OCC1CCCN1c1nc(Nc2ccccc2)c2ncn(-c3ccsc3)c2n1 (stereo unspecified)	-0.7	36.0*	-0.1	3.3
N#CC1=C(N)Oc2c(sc3ccccc23)C1c1ccc(Cl)cc1Cl (stereo unspecified)	0.4	-1.4	0.1	6.3
O=C(Nc1ccccn1)C1(c2cccs2)CCOCC1	1.4	5.7	0.4	13.7
COc1cc(/C=C2/C(=O)NN(c3ccc(F)c(Cl)c3)C2=O)ccc1O	1.2	6.7	0.1	-1.3
